These results are taken from the supplement of paper PMC11624193, “Coupling cellular drug-target engagement to downstream pharmacology with CeTEAM” (Nature Communications, 2024).

SMILES strings stand for the structures. Structures can show the parent of a compound that is named as a salt.

For the experiment, the target named is PARP1 L713F-nLuc biosensor (HCT116) (UniProt P09874). The experiment is described as follows: PARP1 L713F-nLuc/akaLuc ratio relative to DMSO control (biosensor stabilization) (fold change); higher = more PARP1 biosensor stabilization (target engagement / stabilizer), active = hit call of the paper. Particulars: stock concentration (mM; final µM = stock mM x 1): 10; 24 h;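 active = log2 fold change beyond 2 SD from the library mean after excluding viability outliers; inactive = within 2 SD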.
PARP1 L713F-nLuc biosensor (HCT116), sequence (P09874 whole entry L713F, looked up): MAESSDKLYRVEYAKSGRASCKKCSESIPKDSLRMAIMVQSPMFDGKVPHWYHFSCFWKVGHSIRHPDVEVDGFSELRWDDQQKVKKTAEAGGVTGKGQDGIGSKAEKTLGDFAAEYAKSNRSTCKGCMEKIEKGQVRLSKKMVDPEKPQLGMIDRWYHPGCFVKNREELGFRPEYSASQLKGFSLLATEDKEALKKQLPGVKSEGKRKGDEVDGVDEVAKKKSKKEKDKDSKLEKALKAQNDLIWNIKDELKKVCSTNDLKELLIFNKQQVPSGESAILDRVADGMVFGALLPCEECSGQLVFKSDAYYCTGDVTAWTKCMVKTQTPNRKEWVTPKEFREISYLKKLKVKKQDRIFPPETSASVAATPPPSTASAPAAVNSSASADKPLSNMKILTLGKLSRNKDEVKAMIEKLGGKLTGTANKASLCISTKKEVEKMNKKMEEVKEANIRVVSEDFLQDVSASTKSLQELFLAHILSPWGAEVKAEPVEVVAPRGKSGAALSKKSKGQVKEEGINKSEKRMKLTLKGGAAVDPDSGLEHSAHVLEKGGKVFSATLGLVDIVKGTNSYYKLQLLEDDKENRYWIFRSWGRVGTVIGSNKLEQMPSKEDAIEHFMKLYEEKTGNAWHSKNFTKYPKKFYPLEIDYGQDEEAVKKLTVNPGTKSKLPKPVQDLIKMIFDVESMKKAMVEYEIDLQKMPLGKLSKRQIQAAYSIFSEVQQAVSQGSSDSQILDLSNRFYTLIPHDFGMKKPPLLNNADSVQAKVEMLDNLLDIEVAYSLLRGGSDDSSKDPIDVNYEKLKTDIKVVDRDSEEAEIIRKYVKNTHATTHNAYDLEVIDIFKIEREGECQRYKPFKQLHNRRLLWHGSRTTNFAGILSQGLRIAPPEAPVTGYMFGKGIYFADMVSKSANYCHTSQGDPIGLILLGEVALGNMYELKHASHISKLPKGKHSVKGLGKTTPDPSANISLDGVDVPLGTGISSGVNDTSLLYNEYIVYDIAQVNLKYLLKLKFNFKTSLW
Consider `COc1ccc(C(=C2C(=O)Nc3ccccc32)c2ccc(OC)cc2)cc1`, for which the “PARP1 L713F-nLuc/akaLuc ratio” value is 0.833 (inactive).
Consider `CC1(C)c2cccc(C(=O)NO)c2CN1c1cnc(C(F)(F)F)cn1`, for which the “PARP1 L713F-nLuc/akaLuc ratio” value was 0.913 (inactive).
In the case of `COC(=O)c1ccc(OC(=O)CCCCCCC(=O)NO)cc1` [Remetinostat], the “PARP1 L713F-nLuc/akaLuc ratio” value was 1.25 (inactive).
Consider `CN(C)C(=N)NC(=N)N` [Metformin (hydrochloride)], for which the “PARP1 L713F-nLuc/akaLuc ratio” value is 0.94 (inactive).
With `COC(=O)c1cc(CN2CCN(C(=N)N)CC2)cc(C(=O)N2CCN(C(=O)c3ccc(C(=N)N)cc3)CC2)c1` [CBB1007 (trihydrochloride)], the “PARP1 L713F-nLuc/akaLuc ratio” value was 0.723 (inactive).
With `O=C(O)CNC(=O)c1nc(Cl)c2ccccc2c1O`, the “PARP1 L713F-nLuc/akaLuc ratio” value is 0.618 (inactive).
The same measure for `Cc1cc(N2C[C@@H](C)N[C@@H](C)C2)ncc1-c1ccc(-c2nc3c(ccn3C)c(=O)[nH]2)cc1`: 1.15 (inactive); for `COc1cc(OC2CCN(C)CC2)ccc1Nc1ncc2c(n1)n(C1CCCC1)c(=O)n2C`: 1.18 (inactive).
For `COc1cc2ncnc(Nc3ccc(F)c(Cl)c3)c2cc1OCCCN1CCOCC1` [Gefitinib (ZD1839)], the “PARP1 L713F-nLuc/akaLuc ratio” value is 1.04 (inactive).
The figure for `O=C(O)CCNC(=S)NCCCC[C@H](NS(=O)(=O)c1cccc(F)c1)C(=O)N[C@@H](Cc1c[nH]c2ccccc12)C(=O)NC1CCC1` [SIRT5 inhibitor 1] is 0.907 (inactive); for `NCCNS(=O)(=O)c1cccc2c(Cl)cccc12` [A-3 (hydrochloride)] it is 0.846 (inactive).
`N#Cc1ccc2ncnc(NCCc3ccccc3)c2c1` [Senexin A]: the “PARP1 L713F-nLuc/akaLuc ratio” value is 1.24 (inactive).
Turning to `O=C1COc2c(CCNCCN(C(=O)CCNCCc3ccc(Cl)c(Cl)c3)C3CCCCC3)ccc(O)c2N1`, the “PARP1 L713F-nLuc/akaLuc ratio” value was 1.16 (inactive).
Take `O=C(O)CNC(=O)c1c(O)c2ccccc2n(OCC2CC2)c1=O` [Desidustat]: the “PARP1 L713F-nLuc/akaLuc ratio” value is 0.943 (inactive).
Consider `O=C(NCCCNC(=O)Nc1cccc(C2=NCCN2)c1)Nc1cccc(C2=NCCN2)c1` [p32 Inhibitor M36], for which the “PARP1 L713F-nLuc/akaLuc ratio” value was 1.09 (inactive).
In the case of `CNC[C@@H](O)COc1ccc(Cl)c(-c2nc(-c3c(C)noc3C)c(C)c(N3CC4(CCN(C(=O)OC)CC4)C3)n2)c1`, the “PARP1 L713F-nLuc/akaLuc ratio” value is 0.955 (inactive).
The figure for `CNC(=O)c1cnc(NC(=O)C2CC2)cc1Nc1cccc(-c2ncc(F)cn2)c1OC` is 0.696 (inactive); for `CC1(C)NC(=O)N(c2ccc([N+](=O)[O-])c(C(F)(F)F)c2)C1=O` [Nilutamide] it is 0.772 (inactive); for `Cc1ccc(-c2cc(C(F)(F)F)nn2-c2ccc(S(N)(=O)=O)cc2)cc1` [Celecoxib] it is 1.02 (inactive).
`Nc1nc(Cl)nc2c1ncn2[C@H]1C[C@H](O)[C@@H](CO)O1` [Cladribine]: the “PARP1 L713F-nLuc/akaLuc ratio” value is 0.383 (inactive).
Turning to `CN(C)CCCCC(=O)Nc1ccc(NC(=S)NC(=O)c2ccc(C(C)(C)C)cc2)cc1` [Tenovin-6 (Hydrochloride)], the “PARP1 L713F-nLuc/akaLuc ratio” value was 0.665 (inactive).
The same measure for `CCNC(=O)NCCSC[C@H]1O[C@@H](n2cnc3c(N)ncnc32)[C@H](O)[C@@H]1O`: 0.751 (inactive); for `Cn1ncc(NC(=O)c2nc(-c3c(F)cccc3F)sc2N)c1N1CC[C@@H](N)[C@H](F)CC1`: 0.793 (inactive); for `Cn1nnc2c(C(N)=O)ncn2c1=O` [Temozolomide]: 0.833 (inactive).
Take `O=C(O)CCNc1cc(N2CCc3ccccc3CC2)nc(-c2cccnc2)n1`: the “PARP1 L713F-nLuc/akaLuc ratio” value is 1.22 (inactive).
Regarding `CC(C)c1cccc(=O)c(O)c1` [Hinokitiol], the “PARP1 L713F-nLuc/akaLuc ratio” value is 0.993 (inactive).
`O=c1[nH]c(=S)[nH]c(-c2ccccc2)c1Cc1c(O)ccc2ccccc12` [Cambinol]: the “PARP1 L713F-nLuc/akaLuc ratio” value was 0.684 (inactive).
`CNC(=O)c1cc(Oc2ccc(NC(=O)Nc3ccc(Cl)c(C(F)(F)F)c3)c(F)c2)ccn1` [Regorafenib (BAY 73-4506)]: the “PARP1 L713F-nLuc/akaLuc ratio” value was 0.687 (inactive).
As for `O=C1c2cccc(O)c2C(=O)c2c(O)cccc21` [Danthron], the “PARP1 L713F-nLuc/akaLuc ratio” value is 1.32 (inactive).
For the compound `CC[C@H](C)C(=O)O[C@H]1C[C@H](O)C=C2C=C[C@H](C)[C@H](CC[C@@H](O)C[C@@H](O)CC(=O)O)[C@H]21` [Pravastatin sodium], the “PARP1 L713F-nLuc/akaLuc ratio” value is 0.829 (inactive).
The same measure for `NC(=O)c1cnc2[nH]ccc2c1N[C@@H]1[C@@H]2CC3C[C@H]1C[C@@](O)(C3)C2` [Peficitinib]: 1.02 (inactive).
`O=c1[nH]c(CSC2CCC(O)CC2)nc2cc(OCC3CC3)cc(F)c12` (centres undefined): the “PARP1 L713F-nLuc/akaLuc ratio” value is 1.21 (inactive).
In the case of `O=c1[nH]ccc2c(O)cccc12` [1,5-Isoquinolinediol], the “PARP1 L713F-nLuc/akaLuc ratio” value was 2.7 (active).
With `CC(C)=CCC/C(C)=C/Cc1c(O)c(CC=C(C)C)c2c(c1O)C(=O)C1=C[C@@H]3C[C@H]4C(C)(C)O[C@@](C/C=C(/C)C(=O)O)(C3=O)[C@@]14O2` [Gambogenic acid], the “PARP1 L713F-nLuc/akaLuc ratio” value is 1.04 (inactive).
In the case of `CN1CCN(c2ccc(-c3cccc(CN4CCOCC4)c3)cc2NC(=O)c2c[nH]c(=O)cc2C(F)(F)F)CC1`, the “PARP1 L713F-nLuc/akaLuc ratio” value is 0.636 (inactive).
As for `Cc1ccc(OCCSc2ncccn2)c(Br)c1` [ZLN024 (hydrochloride)], the “PARP1 L713F-nLuc/akaLuc ratio” value is 0.863 (inactive).
In the case of `O=C1NC(=O)[C@@H](c2cn3c4c(cccc24)CCC3)[C@@H]1c1c[nH]c2ccccc12` [Tivantinib (ARQ 197)], the “PARP1 L713F-nLuc/akaLuc ratio” value is 0.773 (inactive).
With `CCN(CC)CCCC(C)Nc1c2ccc(Cl)cc2nc2ccc(OC)cc12` (centres undefined) [Quinacrine Dihydrochloride Dihydrate], the “PARP1 L713F-nLuc/akaLuc ratio” value was 0.656 (inactive).
In the case of `NC(=O)[C@@H]1CCCc2c1[nH]c1ccc(Cl)cc21` [(R)-Selisistat], the “PARP1 L713F-nLuc/akaLuc ratio” value was 0.592 (inactive).
